According to PubChem BioAssay (NCATS):
Several values for one entry are separate records, joined by “and”; a condition that tells them apart may be missing. Identical values can stand only once. Inconclusive results are not listed. A call without a number means that no potency is given here. Activity calls are given as the source filed them. Calls follow the shape of the full dose curve.

Tests used:
[1] = Cytotoxicity counterscreen for inhibitors of SARS-CoV-2 cell entry (AID 1645845); also: nearly all actives have a fitted effect of over 50% in size
In short: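 ATP-content luminescence (ATPLite 1step, 15 min RT) read after 48 h compound exposure of Expi293F cells stably expressing human ACE2; normalized to cells-only wells and media-only wells.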

[2] = Primary qHTS to identify inhibitors of SARS-CoV-2 cell entry (AID 1645846); conditions: activity change, negative = inhibition: at 57.1 µM (top of the series) unless noted; also: nearly all actives have a fitted effect of over 45% in size
In short: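 Inhibition of spike-mediated entry was scored in human ACE2-transfected Expi293F cells. Particles were MLV-pseudotyped with Wuhan-Hu-1 S carrying a 19-aa C-terminal deletion; signal was luciferase after two days, scaled between spike PP and fusion-protein-free PP.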

[3] = VSVG counterscreen qHTS to identify inhibitors of SARS-CoV-2 cell entry (AID 1645847); also: nearly all actives have a fitted effect of over 65% in size
In short: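 Luminescence from a luciferase reporter, normalised to bald particle and VSV-G pseudotyped particle wells, is the read-out. Cells are HEK293 expressing human ACE2, exposed to compound 1 h before a 48 h particle infection at 37 °C.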
Potency is read from the fitted curve at half-maximal effect.

c1ccc2[nH]ccc2c1
Potency [1]: inactive | Potency [2]: inactive

COc1cc2ncnc(-n3nc(-c4ccccn4)nc3N)c2cc1OC
Potency [1]: inactive | activity change, negative = inhibition [2]: -6.12%

O=C(Nc1cc(Cl)cc2c1[nH]c1cnccc12)c1cccnc1
Potency [1]: inactive | activity change, negative = inhibition [2]: -24.6% [at 27.1 µM]

CS(=O)(=O)Nc1ccc([N+](=O)[O-])cc1Oc1ccccc1
Potency [1]: inactive | activity change, negative = inhibition [2]: -13.1% and -8.45%

Cc1cc2c(cc1C1(c3ccc(C(=O)O)cn3)CC1)C(C)(C)CCC2(C)C
Potency [1]: inactive | Potency [2]: inactive

CC(C)CCCC(C)CCCC(C)CCCCC(C)CCCC(C)CCCC(C)C (stereo not given)
Potency [1]: inactive | activity change, negative = inhibition [2]: -16.5%

COc1ccccc1[C@H](c1cccc2ccccc12)[C@@](C)(C#N)C(=O)N1CCC(c2cccc(C(F)(F)F)c2)CC1
Potency [1]: inactive | activity change, negative = inhibition [2]: -3.93%

CS(=O)(=O)Oc1ccc2c(NC(N)=O)c(C(=O)c3ccc(Cl)cc3Cl)oc2c1
Potency [1]: inactive | Potency [2]: inactive

CCOc1cc(NC(C)=O)ccc1C(=O)OC
Potency [1]: inactive | Potency [2]: inactive

CC[N+](C)(CC)CCOC(=O)C(O)(c1ccccc1)C1CCCCC1 (stereo not given)
Potency [1]: inactive | Potency [2]: inactive

Cn1cc(-c2ccc3nnc(Sc4ccc5ncccc5c4)n3n2)cn1
Potency [1]: inactive | Potency [2]: inactive

Cc1ccnc(NS(=O)(=O)c2ccc(NC(=O)Nc3ccc(S(=O)(=O)Nc4nccc(C)n4)cc3)cc2)n1
Potency [1]: inactive | activity change, negative = inhibition [2]: -16.3%

COc1ccc2cc(CCC(C)=O)ccc2c1
Potency [1]: inactive | Potency [2]: inactive

Nc1ccccc1NC(=O)c1ccc(CNC(=O)OCc2cccnc2)cc1
Potency [1]: inactive | Potency [2]: inactive

Cc1nnc(C(C)C)n1C1CC2CCC(C1)N2CC[C@H](NC(=O)C1CCC(F)(F)CC1)c1ccccc1 (stereo not given in full)
Potency [1]: inactive | activity change, negative = inhibition [2]: 2.02% and -27.6%

CCOC(=O)[C@@H](N)CCC(=O)N[C@@H](CSCc1ccccc1)C(=O)N[C@@H](C(=O)OCC)c1ccccc1
Potency [1]: inactive | activity change, negative = inhibition [2]: 0.458%

Cc1cccc(-c2nn(C(=S)Nc3ccccc3)cc2-c2ccnc3ccccc23)n1
Potency [1]: inactive | Potency [2]: inactive

CCOc1cc(C(=O)Nc2ccc(Cl)c(-c3nc4ccccc4[nH]3)c2)cc(OCC)c1OCC
Potency [1]: inactive | Potency [2]: 25.1 µM (active)

CCN(c1ccccc1)c1cc(NC)[n+](C)c(C)n1
Potency [1]: inactive | activity change, negative = inhibition [2]: 3.72%

CCc1cc(Nc2nccc(-c3c(-c4ccc(OC)c(C(=O)Nc5c(F)cccc5F)c4)nc4ccccn34)n2)c(OC)cc1N1CCC(N2CCN(S(C)(=O)=O)CC2)CC1
Potency [1]: inactive | Potency [2]: inactive

O=C(Nc1ccc(OC(F)(F)F)cc1)c1sccc1NCc1ccnc2ccccc12
Potency [1]: inactive | activity change, negative = inhibition [2]: -18%

Cn1c2cc(S(C)=O)sc2c2cnn(Cc3cccc(N)c3)c(=O)c21 (stereo not given)
Potency [1]: inactive | activity change, negative = inhibition [2]: -23.3%

COc1ccccc1O
Potency [1]: inactive | Potency [2]: inactive

O=C(O)CCc1ccc(NCc2cccc(Oc3ccccc3)c2)cc1
Potency [1]: inactive | activity change, negative = inhibition [2]: -10.2%

Cc1ccccc1-n1c(Cn2cnc3c(N)ncnc32)nc2cccc(C)c2c1=O
Potency [1]: inactive | Potency [2]: inactive

CCc1c(C)[nH]c2c1C(=O)C(CN1CCOCC1)CC2 (stereo not given)
Potency [1]: inactive | Potency [2]: inactive

CC(C)(C)C(O)/C=C/c1ccc2c(c1)OCO2 (stereo not given)
Potency [1]: inactive | activity change, negative = inhibition [2]: -17.5%

C1Cc2[nH]nc(-c3nn[nH]n3)c2C1
Potency [1]: inactive | activity change, negative = inhibition [2]: 4.96%

NC(CO)C(=O)NNCc1ccc(O)c(O)c1O (stereo not given)
Potency [1]: inactive | Potency [2]: inactive

CCCCCCCCCCCCCC(=O)OC(C)C
Potency [1]: inactive | Potency [2]: inactive

CCCCC(CC)COC(=O)/C=C/c1ccc(OC)cc1 (stereo not given)
Potency [1]: inactive | activity change, negative = inhibition [2]: -3.29%

N#CCNC(=O)c1ccc(-c2ccnc(Nc3ccc(N4CCOCC4)cc3)n2)cc1
Potency [1]: 31.6 µM (active) | Potency [2]: 10 µM (active) | Potency [3]: 6.81 µM (active)
